# Bioassay records deposited in PubChem by The Scripps Research Institute Molecular Screening Center.
# TEAD-YAP inh = TEAD-YAP interaction inhibition, primary screen, TEAD-YAP interaction inhibitor project, luminescence, HEK-TIYL cells; inhibition, % at 9.12 µM; actives 1.4% (n = 640,000); AID 1259422, 2018; TEAD-Gal4/YAP UAS-luciferase luminescence; in the data active = inhibition above about 32%;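 also: 0% = median of test compound wells and 100% = reference inhibitor wells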
# MITF inh = MITF inhibitors, primary screen, biochemical, AlphaScreen, human. AlphaScreen MITF homodimerization, bead proximity signal. inhibition, % at 2.6 µM. actives 0.91% (n = 650,000). AID 1259374, 2018; in the data active = inhibition above about 50%;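 also: 0% = vehicle wells with protein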
# GPR151 ag = activators of human GPR151, primary screen, cell-based, PathHunter beta-arrestin, luminescence; G-protein coupled receptor 151 (Homo sapiens), Q8TDV0; PathHunter beta-arrestin GPR151 cells; activation, % at 11.2 µM; actives 1% (n = 650,000); AID 1508602, 2020; in the data active = activation above about 4.9%;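 also: 0% = median of compound wells and 100% = cells with positive control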
# FBW7 act = FBW7 E3 ligase activators, primary screen, biochemical, AlphaScreen, human. F-box/WD repeat-containing protein 7 (Homo sapiens), Q969H0. AlphaScreen FBW7–phospho-cyclin E peptide binding, activator screen. normalized activity (activation), % at 26.1 µM. actives 0.13% (n = 650,000). AID 1259310, 2017; in the data active = normalized activity above about 1.9%;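 also: purified mutant Fbw7 with reduced substrate affinity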
# GPR151 conf act = GPR151 activators, triplicate retest, confirmation, cell-based, PathHunter beta-arrestin, luminescence | shares compounds with GPR151 ag | GPR151 PathHunter beta-arrestin cells, 90 min; % of EA-reagent control over plate median | activation, % at 11.2 µM | 6,700 tested, under 10 active | AID 1508609, 2020;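 active = mean percent activation across replicates above the confirmation screen cutoff of 4.91%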
# GPR119 counter = GPR119 activators in beta-arrestin cells, counter-screen for GPR151 activator project, cell-based, PathHunter beta-arrestin, luminescence, triplicate. shares compounds with GPR151 ag. 90 min; 0 = compound-well median, 100 = enzyme-acceptor control. activation, % at 11.2 µM. actives 0.3% (n = 6,700). AID 1508611, 2020;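 active = mean percent activation in the counterscreen above 29.09%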;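 also: counterscreen on off-target GPR119 to flag nonselective hits from the GPR151 activator screen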
# Target sequence (Q8TDV5 whole entry, looked up): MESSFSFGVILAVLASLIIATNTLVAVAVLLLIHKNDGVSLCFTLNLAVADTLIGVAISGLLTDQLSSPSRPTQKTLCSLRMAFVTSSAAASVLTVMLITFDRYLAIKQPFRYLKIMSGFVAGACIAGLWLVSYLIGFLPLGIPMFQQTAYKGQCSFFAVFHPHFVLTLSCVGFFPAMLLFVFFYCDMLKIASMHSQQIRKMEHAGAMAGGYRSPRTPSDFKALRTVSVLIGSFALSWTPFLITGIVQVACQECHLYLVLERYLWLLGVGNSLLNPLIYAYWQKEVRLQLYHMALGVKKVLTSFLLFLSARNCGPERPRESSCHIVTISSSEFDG
# The depositor's hits bear a star; nt = not tested or not shown; ! = not confirmed by another sample. Shown are actives, neighbours in structure and some others; about 3.4% of the full set was active somewhere.
SMILES,TEAD-YAP inh,MITF inh,GPR151 ag,FBW7 act,GPR151 conf act,GPR119 counter
CCN(CC)S(=O)(=O)c1cccc(-c2cn3cccnc3n2)c1,7,7,-1,0,nt,nt
CC1(C)CC(=O)C2=C(C1)NC(=O)CC2c1ccc(F)cc1 (stereo unspecified),-4,2,1,0,nt,nt
Cc1ccc2[nH]c(=O)c(CN(CC3CCCO3)S(=O)(=O)c3ccccc3)cc2c1 (stereo unspecified),-4,-13,0,0,nt,nt
C=CCOc1ccccc1/C=N/NC(=O)c1cccc(I)c1,-7,-7,11*,0,0,1
O=C(COC(=O)c1cccc(S(=O)(=O)NCC(F)(F)F)c1)c1ccccc1,-9,16,5.6*,0,-1,0
CCOC(=O)c1c(NC(=O)CN(C)C)sc2c1CC(C)(C)NC2(C)C,10,40,2,0,nt,nt
Cc1ccc(F)cc1NC(=O)c1sc2ncnc(N3CCN(c4ccccn4)CC3)c2c1C,5,6,-1,0,nt,nt
COc1cc(S(=O)(=O)n2ccnc2)ccc1Br,6,10,5.7*,0,-1,0
CCCCC(C(=O)Nc1cccc(C)c1)N1C(=O)c2cc(Cl)c(Cl)cc2C1=O (stereo unspecified),-2,22,8.3*,0,1,12
O=c1c(Cl)c(N2CCOCC2)cnn1-c1nc2ccccc2s1,21,2,-4,-1,nt,nt
c1cnc(Nc2nccc(Nc3ccc(N4CCOCC4)cc3)n2)cn1,-4,3,1,0,nt,nt
Cc1ccc(C2C(C(=O)c3ccco3)=C(O)C(=O)N2CCCN2CCOCC2)o1 (stereo unspecified),-3,0,0,0,nt,nt
CC(=O)Nc1cccc(-c2csc(Nc3ccc(C)cc3)n2)c1,-71,-6,10*,0,0,11
Cc1ccc(S(=O)(=O)N2CCN(S(=O)(=O)c3ccc(F)cc3)CC2)cc1,-1,6,-1,0,nt,nt
O=C(O)/C(=C/c1ccco1)NC(=O)c1ccccc1,7,17,0,-1,nt,nt
COc1ccccc1NS(=O)(=O)c1cccc(S(=O)(=O)Nc2ccccc2OC)c1,9,7,-1,0,nt,nt
CCc1nc(N)c(C#N)c(-c2ccc([N+](=O)[O-])cc2)c1C,-9,7,5.3*,0,1,15
Cc1ccc(NC(=O)c2ccc3c(=O)n(C4CCCCC4)c(=S)[nH]c3c2)cc1Cl,-3,9,0,0,nt,nt
Cc1cc2ccccc2c(=O)n1CC(=O)N1CCN(c2ccccn2)CC1,10,-2,7.2*,0,0,-9
N#Cc1ccc(NC(=O)CCCc2ccccc2)cc1,-81,8,5.1*,0,0,-8
COc1ccc(NC(=O)COc2ccc(Cl)cc2)cc1NC(=O)c1ccco1,6,-2,6.0*,0,0,-3
COCC(=O)NNC(=O)C(C)Oc1ccc(Cl)cc1Cl (stereo unspecified),10,-2,5.0*,0,0,8
Cc1cn2c3c(=O)n(CC(N)=O)c(=O)n(C)c3nc2n1-c1ccc(Cl)cc1,3,5,5.7*,0,0,-4
Cc1sc2nc(C3CC3)nc(SCC(N)=O)c2c1C,7,6,6.8*,0,0,2
CCOC(=O)C1=C(C)N=c2s/c(=C\c3ccc(-c4cccc(C(F)(F)F)c4)o3)c(=O)n2C1c1ccc(C(C)C)cc1 (stereo unspecified),-2,-8,-1,0,nt,nt
SMILES,TEAD-YAP inh,MITF inh,GPR151 ag,FBW7 act,GPR151 conf act,GPR119 counter
O=C(Nc1nccs1)c1ncoc1-c1cccs1,5,-14,8.7*,0,0,4
NS(=O)(=O)c1ccc(NC(=S)NCCN2CCCCC2)cc1,1,7,6.3*,0,-1,1
COc1ccc(C2CC(=O)C3=C(C2)NC(C)=C(C(=O)OC2CCCCC2)C3c2ccccc2Cl)cc1OC (stereo unspecified),1,-6,1,0,nt,nt
Cn1ccnc1CN1CCC(Oc2ccc(C(=O)NCc3ccncc3)cc2)CC1,6,-8,5.2*,0,0,1
CCCc1[nH]n(-c2ccc(F)cc2)c(=O)c1C=Nc1ccccc1C(=O)OC,-5,8,0,0,nt,nt
O=C(NCc1cccnc1)c1ccnc(-c2csc3ccccc23)c1,7,5,0,0,nt,nt
CCC(CO)N=Cc1ccc(O)c(OC)c1 (stereo unspecified),12,12,1,0,nt,nt
CCN1C(=O)S/C(=C/c2cc([N+](=O)[O-])ccc2O)C1=O,-53,-2,-5,0,nt,nt
CN1CCN(S(=O)c2ccc3ccccc3c2)CC1 (stereo unspecified),-15,14,0,1,nt,nt
Cc1ccc(CN2CCN(Cc3cccc4nccnc34)CC2CCO)cc1 (stereo unspecified),-5,-1,6.7*,0,0,-13
O=C(N/N=C/c1ccccc1O)c1cc(-c2ccc(Br)cc2)n[nH]1,2,16,5.5*,0,1,-5
Cc1ccc(NC(=O)c2cccs2)cc1NC(=O)c1cnccn1,5,5,5.9*,0,0,4
OCCNCCCOc1cccc(Cl)c1Cl,70*,11,5.5*!,0,0,0
CCOC(=O)N1CCN(c2c(NCCN3CCCC3)c(=O)c2=O)CC1,-6,1,5.5*,0,1,10
CCCNC(=O)CSc1nccn1Cc1ccc(F)cc1,-4,-10,5.7*,0,1,11
COc1cccc(OCCOc2ccc([N+](=O)[O-])cc2/C=c2\sc3nc4ccccc4n3c2=O)c1,-10,8,1,0,nt,nt
CC(O)c1ccc(Nc2nccc(-c3ccccc3)n2)cc1 (stereo unspecified),-47,11,-1,1,nt,nt
